Common to all, as to test: DAPPL (digital affinity profiling via proximity ligation, sequencing); 10 mM Tris-HCl pH 7.5, 50 mM NaCl, 1 mM DTT, 4% glycerol, room temperature, 30 min; GST-TFs on glutathione beads, 16-mer random dsDNA library, 0.1% formaldehyde crosslink after washing; high values mean tight binding
The target in one assay is T1, FEV (Homo sapiens, UniProt Q99581 1-238).
T1 sequence: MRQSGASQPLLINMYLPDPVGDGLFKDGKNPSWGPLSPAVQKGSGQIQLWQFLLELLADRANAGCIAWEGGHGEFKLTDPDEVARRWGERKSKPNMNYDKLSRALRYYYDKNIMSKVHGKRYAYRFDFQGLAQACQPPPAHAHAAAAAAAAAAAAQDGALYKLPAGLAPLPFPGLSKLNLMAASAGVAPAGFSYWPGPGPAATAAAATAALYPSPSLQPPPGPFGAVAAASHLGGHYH
As to conditions: protein: recombinant; tags: N-terminal GST; dsDNA, one strand shown. An outline of the steps: (§1)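 Human transcription factors carrying a GST fusion were produced in yeast, bound to glutathione beads, tagged with DNA barcodes and pooled together with a tag-only sample. Each pool was held with 200 nmole of a random double-stranded 16-mer DNA library in Tris/NaCl/DTT/glycerol buffer for 30 min at room temperature, then washed, crosslinked in 0.1% formaldehyde, proximity-ligated with BsaI/T4 ligase (1 h, 37 °C), PCR-amplified and sequenced on an Illumina NextSeq500. Binding signal is the read frequency of each hexamer for a given factor divided by its frequency in the tag-only sample.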

For the next assay, the target named is ETV5 (Homo sapiens, UniProt P41161 1-510). The note with it: protein: recombinant; tags: N-terminal GST; dsDNA, one strand shown. The essentials:
as §1

The next assay deals with HSF1 (Homo sapiens, UniProt Q00613 1-529). The note with it: protein: recombinant; tags: N-terminal GST; chain copies: 3; dsDNA, one strand shown. The essentials:
as §1

The next assay concerns the target T2, SPIC (Homo sapiens, UniProt Q8N5J4 1-248).
T2 sequence: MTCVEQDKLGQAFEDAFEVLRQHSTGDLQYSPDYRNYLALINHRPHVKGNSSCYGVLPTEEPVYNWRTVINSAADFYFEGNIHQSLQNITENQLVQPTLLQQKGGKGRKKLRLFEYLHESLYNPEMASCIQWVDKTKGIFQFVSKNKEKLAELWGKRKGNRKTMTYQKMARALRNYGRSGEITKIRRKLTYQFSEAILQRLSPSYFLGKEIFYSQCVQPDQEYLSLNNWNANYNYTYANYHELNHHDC
The note with it: protein: recombinant; tags: N-terminal GST; dsDNA, one strand shown. The essentials:
as §1

For another assay, the target named is ELF4 (Homo sapiens, UniProt Q99607 1-663). The note with it: protein: recombinant; tags: N-terminal GST; dsDNA, one strand shown. The essentials: as §1
Another assay addresses T3, ELK4 (Homo sapiens, UniProt P28324-2 1-405).
T3 sequence: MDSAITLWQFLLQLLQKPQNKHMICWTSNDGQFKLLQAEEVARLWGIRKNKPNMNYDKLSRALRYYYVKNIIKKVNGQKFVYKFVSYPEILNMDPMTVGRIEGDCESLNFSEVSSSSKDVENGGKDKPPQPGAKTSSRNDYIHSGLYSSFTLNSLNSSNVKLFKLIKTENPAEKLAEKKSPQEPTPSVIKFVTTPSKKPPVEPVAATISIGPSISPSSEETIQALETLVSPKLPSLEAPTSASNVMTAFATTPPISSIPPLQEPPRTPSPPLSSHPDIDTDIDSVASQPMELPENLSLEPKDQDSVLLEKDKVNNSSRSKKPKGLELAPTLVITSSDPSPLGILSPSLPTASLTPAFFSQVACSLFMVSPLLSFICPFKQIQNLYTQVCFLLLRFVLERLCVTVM
The note with it: protein: recombinant; tags: N-terminal GST; dsDNA, one strand shown. An outline of the steps: as §1

A further assay deals with T4, ETV2 (Homo sapiens, UniProt O00321 1-342).
T4 sequence: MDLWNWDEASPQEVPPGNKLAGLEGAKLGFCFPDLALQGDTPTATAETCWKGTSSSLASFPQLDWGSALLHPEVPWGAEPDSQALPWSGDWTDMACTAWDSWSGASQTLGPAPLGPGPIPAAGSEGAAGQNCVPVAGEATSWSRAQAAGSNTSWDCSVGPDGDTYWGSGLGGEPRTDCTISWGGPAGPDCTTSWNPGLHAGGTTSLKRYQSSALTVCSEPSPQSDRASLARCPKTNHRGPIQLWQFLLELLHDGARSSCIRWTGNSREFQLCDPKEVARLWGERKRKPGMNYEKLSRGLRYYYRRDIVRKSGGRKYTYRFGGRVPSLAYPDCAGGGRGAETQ
As to conditions: protein: recombinant; tags: N-terminal GST; dsDNA, one strand shown. An outline of the steps:
as §1

The target of the next assay is T5, ELF3 (Homo sapiens, UniProt P78545 1-371).
T5 sequence: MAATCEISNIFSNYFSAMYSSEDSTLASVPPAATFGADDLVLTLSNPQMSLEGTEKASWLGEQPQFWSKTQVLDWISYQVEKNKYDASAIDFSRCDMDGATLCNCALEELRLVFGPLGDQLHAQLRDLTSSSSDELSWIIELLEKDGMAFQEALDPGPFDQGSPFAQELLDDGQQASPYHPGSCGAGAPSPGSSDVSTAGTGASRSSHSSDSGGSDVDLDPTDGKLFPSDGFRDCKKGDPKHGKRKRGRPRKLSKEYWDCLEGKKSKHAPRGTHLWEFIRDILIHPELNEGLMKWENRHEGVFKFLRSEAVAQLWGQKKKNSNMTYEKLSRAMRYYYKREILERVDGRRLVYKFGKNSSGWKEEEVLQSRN
The note with it: protein: recombinant; tags: N-terminal GST; dsDNA, one strand shown. An outline of the steps:
as §1

A further assay deals with CRX (Homo sapiens, UniProt O43186 1-299). As to conditions: protein: recombinant; tags: N-terminal GST; dsDNA, one strand shown. An outline of the steps:
as §1

The target of the next assay is ETV1 (Homo sapiens, UniProt P50549 1-477). As to conditions: protein: recombinant; tags: N-terminal GST; dsDNA, one strand shown. The essentials:
as §1

A further assay has as its target T6, ERF (Homo sapiens, UniProt P50548 1-548).
T6 sequence: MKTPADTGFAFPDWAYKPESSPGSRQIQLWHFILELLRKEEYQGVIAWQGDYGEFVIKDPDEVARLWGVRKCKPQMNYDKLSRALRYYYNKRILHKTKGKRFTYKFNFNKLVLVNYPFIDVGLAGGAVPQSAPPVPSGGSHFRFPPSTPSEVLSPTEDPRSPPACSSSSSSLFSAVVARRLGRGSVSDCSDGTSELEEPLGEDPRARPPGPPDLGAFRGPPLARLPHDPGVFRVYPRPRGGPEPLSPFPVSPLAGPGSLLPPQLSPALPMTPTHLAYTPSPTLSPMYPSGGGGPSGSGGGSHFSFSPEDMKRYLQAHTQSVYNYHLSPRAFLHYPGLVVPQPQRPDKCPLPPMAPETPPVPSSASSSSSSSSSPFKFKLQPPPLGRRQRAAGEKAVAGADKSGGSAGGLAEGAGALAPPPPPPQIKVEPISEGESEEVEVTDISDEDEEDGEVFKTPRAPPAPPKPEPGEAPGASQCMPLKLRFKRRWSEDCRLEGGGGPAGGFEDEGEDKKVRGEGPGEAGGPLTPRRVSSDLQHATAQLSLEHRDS
As to conditions: protein: recombinant; tags: N-terminal GST; dsDNA, one strand shown. The essentials: as §1

A further assay concerns the target T7, ETV3L (Homo sapiens, UniProt Q6ZN32 1-361).
T7 sequence: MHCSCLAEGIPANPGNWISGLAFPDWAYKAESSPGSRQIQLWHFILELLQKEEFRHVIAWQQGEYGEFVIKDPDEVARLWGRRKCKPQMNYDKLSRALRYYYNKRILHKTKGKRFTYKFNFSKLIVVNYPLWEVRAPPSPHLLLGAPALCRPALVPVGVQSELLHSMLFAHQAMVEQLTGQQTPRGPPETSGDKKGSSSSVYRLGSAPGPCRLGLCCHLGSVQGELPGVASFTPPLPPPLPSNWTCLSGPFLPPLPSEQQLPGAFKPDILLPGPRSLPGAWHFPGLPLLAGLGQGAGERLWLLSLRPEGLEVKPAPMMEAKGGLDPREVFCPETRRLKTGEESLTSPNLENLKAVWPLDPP
The note with it: protein: recombinant; tags: N-terminal GST; dsDNA, one strand shown. An outline of the steps: as §1

For the next assay, the target named is T8, ETS2 (Homo sapiens, UniProt P15036 1-469).
T8 sequence: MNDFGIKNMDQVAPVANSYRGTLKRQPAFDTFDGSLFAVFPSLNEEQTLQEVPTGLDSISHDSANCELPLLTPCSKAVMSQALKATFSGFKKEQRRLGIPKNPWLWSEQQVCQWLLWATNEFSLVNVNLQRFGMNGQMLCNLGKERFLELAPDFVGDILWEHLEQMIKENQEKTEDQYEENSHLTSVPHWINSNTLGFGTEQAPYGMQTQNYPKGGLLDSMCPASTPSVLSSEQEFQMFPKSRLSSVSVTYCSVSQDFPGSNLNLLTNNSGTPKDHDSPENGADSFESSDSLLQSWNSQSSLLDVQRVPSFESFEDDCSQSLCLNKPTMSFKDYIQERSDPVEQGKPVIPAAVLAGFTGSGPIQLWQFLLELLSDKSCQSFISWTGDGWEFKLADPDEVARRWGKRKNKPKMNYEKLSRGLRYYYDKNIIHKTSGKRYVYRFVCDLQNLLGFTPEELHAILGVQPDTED
The note with it: protein: recombinant; tags: N-terminal GST; dsDNA, one strand shown. An outline of the steps:
as §1

In another assay the target is T9, SPDEF (Homo sapiens, UniProt O95238 1-335).
T9 sequence: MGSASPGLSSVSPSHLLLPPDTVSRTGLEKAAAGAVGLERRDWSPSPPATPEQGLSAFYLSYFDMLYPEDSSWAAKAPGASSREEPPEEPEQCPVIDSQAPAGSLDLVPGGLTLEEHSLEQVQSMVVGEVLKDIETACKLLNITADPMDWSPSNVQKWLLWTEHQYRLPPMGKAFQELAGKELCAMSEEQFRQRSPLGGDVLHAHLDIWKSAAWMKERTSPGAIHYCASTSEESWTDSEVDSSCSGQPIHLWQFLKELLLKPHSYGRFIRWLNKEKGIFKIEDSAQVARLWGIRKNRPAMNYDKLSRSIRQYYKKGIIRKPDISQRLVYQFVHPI
The note with it: protein: recombinant; tags: N-terminal GST; dsDNA, one strand shown. The essentials:
as §1

A further assay concerns the target T10, ETV7 (Homo sapiens, UniProt Q9Y603 1-341).
T10 sequence: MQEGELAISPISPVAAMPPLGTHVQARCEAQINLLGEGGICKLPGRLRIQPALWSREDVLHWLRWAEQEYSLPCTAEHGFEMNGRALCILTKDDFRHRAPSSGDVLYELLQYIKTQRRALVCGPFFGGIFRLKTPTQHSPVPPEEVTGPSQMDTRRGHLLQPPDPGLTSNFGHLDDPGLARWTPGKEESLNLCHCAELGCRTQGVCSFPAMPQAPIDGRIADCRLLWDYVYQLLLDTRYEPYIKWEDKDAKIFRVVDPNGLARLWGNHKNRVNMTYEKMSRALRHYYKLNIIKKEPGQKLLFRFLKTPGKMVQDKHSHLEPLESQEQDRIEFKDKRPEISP
The note with it: protein: recombinant; tags: N-terminal GST; dsDNA, one strand shown. The essentials:
as §1

The target of the next assay is T11, ELF5 (Homo sapiens, UniProt Q9UKW6-2 1-255).
T11 sequence: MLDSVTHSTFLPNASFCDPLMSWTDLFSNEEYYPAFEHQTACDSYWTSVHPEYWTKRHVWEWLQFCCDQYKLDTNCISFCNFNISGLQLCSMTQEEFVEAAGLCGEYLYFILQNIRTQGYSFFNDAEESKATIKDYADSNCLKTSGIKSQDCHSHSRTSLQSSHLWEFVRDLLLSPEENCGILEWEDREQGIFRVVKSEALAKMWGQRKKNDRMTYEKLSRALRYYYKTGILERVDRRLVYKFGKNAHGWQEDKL
The note with it: protein: recombinant; tags: N-terminal GST; dsDNA, one strand shown. An outline of the steps: as §1

For the next assay, the target named is T12, ETV3 (Homo sapiens, UniProt P41162-2 1-143).
T12 sequence: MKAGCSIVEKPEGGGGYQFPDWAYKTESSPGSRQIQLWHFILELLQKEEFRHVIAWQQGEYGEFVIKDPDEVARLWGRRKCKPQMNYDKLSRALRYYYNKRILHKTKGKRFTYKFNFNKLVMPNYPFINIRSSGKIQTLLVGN
The note with it: protein: recombinant; tags: N-terminal GST; dsDNA, one strand shown. The essentials:
as §1

A further assay deals with ETV6 (Homo sapiens, UniProt P41212 1-452). As to conditions: protein: recombinant; tags: N-terminal GST; dsDNA, one strand shown. The essentials:
as §1

ELF4, sequence (Q99607 whole entry): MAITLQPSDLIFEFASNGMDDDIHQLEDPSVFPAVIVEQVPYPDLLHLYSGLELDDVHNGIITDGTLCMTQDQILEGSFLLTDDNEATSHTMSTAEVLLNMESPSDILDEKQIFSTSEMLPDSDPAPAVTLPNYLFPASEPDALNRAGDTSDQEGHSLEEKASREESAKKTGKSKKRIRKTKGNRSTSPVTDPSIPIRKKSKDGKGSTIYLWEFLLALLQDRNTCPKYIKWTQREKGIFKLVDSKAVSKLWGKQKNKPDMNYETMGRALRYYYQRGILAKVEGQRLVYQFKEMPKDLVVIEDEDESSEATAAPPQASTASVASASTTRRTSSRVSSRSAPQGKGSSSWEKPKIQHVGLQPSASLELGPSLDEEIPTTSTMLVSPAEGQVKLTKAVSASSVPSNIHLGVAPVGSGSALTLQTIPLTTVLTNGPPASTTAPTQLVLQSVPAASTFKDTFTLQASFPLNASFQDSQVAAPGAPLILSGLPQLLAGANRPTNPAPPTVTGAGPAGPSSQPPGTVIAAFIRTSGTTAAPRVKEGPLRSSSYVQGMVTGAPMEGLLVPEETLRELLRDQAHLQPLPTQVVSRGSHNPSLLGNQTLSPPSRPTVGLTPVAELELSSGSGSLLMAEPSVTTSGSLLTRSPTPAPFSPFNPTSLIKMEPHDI
HSF1, sequence (Q00613 whole entry): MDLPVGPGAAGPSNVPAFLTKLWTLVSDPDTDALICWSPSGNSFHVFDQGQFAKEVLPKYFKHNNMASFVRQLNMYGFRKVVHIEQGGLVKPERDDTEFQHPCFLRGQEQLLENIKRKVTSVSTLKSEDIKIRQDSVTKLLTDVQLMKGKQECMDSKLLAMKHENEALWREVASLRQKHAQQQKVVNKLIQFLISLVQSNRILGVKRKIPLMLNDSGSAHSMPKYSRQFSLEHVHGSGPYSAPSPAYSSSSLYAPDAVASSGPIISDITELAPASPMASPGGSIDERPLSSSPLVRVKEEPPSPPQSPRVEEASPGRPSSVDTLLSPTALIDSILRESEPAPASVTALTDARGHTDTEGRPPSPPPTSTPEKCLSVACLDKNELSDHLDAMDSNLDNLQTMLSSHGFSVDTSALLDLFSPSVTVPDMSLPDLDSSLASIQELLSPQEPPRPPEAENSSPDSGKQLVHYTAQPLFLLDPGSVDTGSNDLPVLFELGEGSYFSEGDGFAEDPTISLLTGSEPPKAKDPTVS
ETV1, sequence (P50549 whole entry): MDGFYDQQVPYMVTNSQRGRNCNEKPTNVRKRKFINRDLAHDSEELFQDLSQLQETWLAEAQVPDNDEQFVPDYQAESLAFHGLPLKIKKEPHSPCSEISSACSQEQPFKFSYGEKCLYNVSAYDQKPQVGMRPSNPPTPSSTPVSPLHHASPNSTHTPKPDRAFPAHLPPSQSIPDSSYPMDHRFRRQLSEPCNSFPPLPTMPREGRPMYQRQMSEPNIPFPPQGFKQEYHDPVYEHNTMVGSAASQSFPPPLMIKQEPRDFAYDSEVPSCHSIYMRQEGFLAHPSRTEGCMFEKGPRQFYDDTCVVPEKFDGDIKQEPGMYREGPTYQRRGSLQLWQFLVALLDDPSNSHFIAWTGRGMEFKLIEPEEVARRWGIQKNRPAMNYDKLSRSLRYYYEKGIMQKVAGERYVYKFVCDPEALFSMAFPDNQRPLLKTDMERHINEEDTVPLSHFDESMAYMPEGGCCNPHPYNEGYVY
CRX, sequence (O43186 whole entry): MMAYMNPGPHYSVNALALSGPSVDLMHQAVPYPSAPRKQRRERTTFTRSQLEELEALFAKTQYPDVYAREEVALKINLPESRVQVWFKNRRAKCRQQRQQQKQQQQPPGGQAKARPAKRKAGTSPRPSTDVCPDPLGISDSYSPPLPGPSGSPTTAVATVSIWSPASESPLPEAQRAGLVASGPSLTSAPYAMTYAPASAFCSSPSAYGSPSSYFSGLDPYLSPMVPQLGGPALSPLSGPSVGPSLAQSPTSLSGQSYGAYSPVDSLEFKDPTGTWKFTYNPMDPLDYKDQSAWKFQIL
ETV6, sequence (P41212 whole entry): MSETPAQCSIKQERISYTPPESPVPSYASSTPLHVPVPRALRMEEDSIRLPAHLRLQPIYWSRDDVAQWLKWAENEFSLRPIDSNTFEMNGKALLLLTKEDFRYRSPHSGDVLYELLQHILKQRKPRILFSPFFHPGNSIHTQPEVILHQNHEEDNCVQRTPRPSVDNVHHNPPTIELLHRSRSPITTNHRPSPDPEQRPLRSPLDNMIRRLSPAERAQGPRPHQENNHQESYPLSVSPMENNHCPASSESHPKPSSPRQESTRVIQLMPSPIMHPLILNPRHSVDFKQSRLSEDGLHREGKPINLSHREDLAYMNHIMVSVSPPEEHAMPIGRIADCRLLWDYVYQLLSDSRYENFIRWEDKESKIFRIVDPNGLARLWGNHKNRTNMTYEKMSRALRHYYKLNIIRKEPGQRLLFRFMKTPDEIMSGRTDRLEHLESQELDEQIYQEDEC
ETV5, sequence (P41161 whole entry): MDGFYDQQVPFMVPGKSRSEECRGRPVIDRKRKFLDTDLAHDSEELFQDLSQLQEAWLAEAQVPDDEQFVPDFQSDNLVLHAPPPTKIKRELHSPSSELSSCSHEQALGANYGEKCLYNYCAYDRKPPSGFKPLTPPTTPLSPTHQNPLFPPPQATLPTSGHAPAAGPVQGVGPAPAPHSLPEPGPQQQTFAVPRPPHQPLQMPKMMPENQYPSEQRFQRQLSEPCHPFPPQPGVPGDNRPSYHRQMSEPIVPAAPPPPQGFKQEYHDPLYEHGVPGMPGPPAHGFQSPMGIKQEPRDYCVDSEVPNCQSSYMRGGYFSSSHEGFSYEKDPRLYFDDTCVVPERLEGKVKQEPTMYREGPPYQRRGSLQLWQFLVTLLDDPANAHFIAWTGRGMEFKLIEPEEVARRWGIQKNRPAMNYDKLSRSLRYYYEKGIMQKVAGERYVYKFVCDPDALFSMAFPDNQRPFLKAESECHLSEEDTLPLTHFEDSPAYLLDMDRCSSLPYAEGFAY

As for AGCTCT, the binding signal with FEV is 1.19 fold enrichment (6-mer frequency, TF over GST control); in the assay with ETV5, 1.15 fold enrichment (6-mer frequency, TF over GST control); with HSF1, 1.25 fold enrichment (6-mer frequency, TF over GST control); with SPIC it was 1.24 fold enrichment (6-mer frequency, TF over GST control); in the assay with ELF4, 1.21 fold enrichment (6-mer frequency, TF over GST control); with ELK4, 1.22 fold enrichment (6-mer frequency, TF over GST control). The binding signal with ETV2 is 1.14 fold enrichment (6-mer frequency, TF over GST control); in the assay with ELF3, 1.21 fold enrichment (6-mer frequency, TF over GST control); with CRX, 1.41 fold enrichment (6-mer frequency, TF over GST control); with ETV1, 1.25 fold enrichment (6-mer frequency, TF over GST control); with ERF, 1.16 fold enrichment (6-mer frequency, TF over GST control); in the assay with ETV3L, 1.34 fold enrichment (6-mer frequency, TF over GST control). The binding signal was 1.16 fold enrichment (6-mer frequency, TF over GST control) in the assay with ETS2; 1.03 fold enrichment (6-mer frequency, TF over GST control) with SPDEF; 1.17 fold enrichment (6-mer frequency, TF over GST control) in the assay with ETV7; 1.12 fold enrichment (6-mer frequency, TF over GST control) in the assay with ELF5; 1.21 fold enrichment (6-mer frequency, TF over GST control) with ETV3; 1.17 fold enrichment (6-mer frequency, TF over GST control) with ETV6.
